Records with an inconclusive call do not appear. The source made the active and inactive calls. Calls come from the whole dose curve; as a rule, active = well fitted curve in the direction sought with a large enough effect; inconclusive = small, poorly fitted or top-dose-only effect, or another doubt; inactive = no such curve, though single readings can be large; an effect the other way counts as inactive or inconclusive.
Tests used:
[1] = biological target: Cellular tumor antigen p53 (Homo sapiens) (UniProt P04637); assay: Primary qHTS for small molecule compounds that upregulate eGFP-tagged delta133p53alpha (in N-terminal) cells. (AID 2060322); conditions: NCI-H358 eGFP-delta133p53alpha fluorescence, 24 h; activation: stronger effect = higher value;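 note: series mostly up to about 56 µM; 0% = DMSO vehicle and 100% = reference activator; nearly all actives have a fitted effect of over 75% in size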
In short: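 NCI-H358 cells pre-induced 24 h with 10 ng/ml doxycycline to express N-terminal eGFP-delta133p53alpha, then dosed 24 h at 37C without doxycycline; fixed, Hoechst-stained, GFP intensity by laser scanning cytometry, normalized to DMSO (0%) and 57.5 uM 5-azacytidine (100%).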

[2] = biological target: Aldehyde dehydrogenase, mitochondrial (Homo sapiens) (UniProt P05091); assay: qHTS for Inhibitors of the Aldehyde Dehydrogenase Family (ALDH2) Primary screen (AID 2061308);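 note: plate controls were vehicle for no effect and reference inhibitor for full effect; nearly all actives have a fitted effect of over 55% in size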
[3] = biological target: Retinaldehyde dehydrogenase 3 (Homo sapiens) (UniProt P47895); assay: qHTS for Inhibitors of the Aldehyde Dehydrogenase Family (ALDH1A3) Primary screen (AID 2061315);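 note: plate controls were DMSO vehicle for no effect and reference inhibitor for full effect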

Chain of Cellular tumor antigen p53 (Homo sapiens) (P04637 whole entry, looked up): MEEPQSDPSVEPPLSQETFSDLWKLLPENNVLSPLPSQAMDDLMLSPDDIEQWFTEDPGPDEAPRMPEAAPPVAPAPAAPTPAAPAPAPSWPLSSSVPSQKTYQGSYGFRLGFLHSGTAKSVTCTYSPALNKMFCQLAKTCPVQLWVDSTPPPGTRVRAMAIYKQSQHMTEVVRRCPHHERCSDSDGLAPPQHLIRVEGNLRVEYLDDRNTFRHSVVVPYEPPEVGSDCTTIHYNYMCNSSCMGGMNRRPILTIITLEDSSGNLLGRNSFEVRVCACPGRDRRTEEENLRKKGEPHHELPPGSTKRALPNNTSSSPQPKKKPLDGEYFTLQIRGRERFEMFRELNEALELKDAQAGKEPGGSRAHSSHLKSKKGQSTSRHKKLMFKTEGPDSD

CC1(C)C[C@H]2C3=CCC4[C@@]5(C)CC[C@H](O[C@H]6O[C@H](C(=O)O)[C@@H](O)[C@H](O)[C@H]6O[C@H]6O[C@H](CO)[C@@H](O)[C@H](O)[C@H]6O[C@@H]6O[C@H](CO)[C@@H](O)[C@H](O)[C@H]6O)[C@](C)(CO)C5CC[C@@]4(C)[C@]3(C)CC[C@@]2(C)[C@H](O[C@@H]2OC[C@H](O)[C@H](OC3O[C@H](CO)[C@@H](O)[C@H](O)[C@H]3O)[C@H]2O)[C@@H]1O (stereo not given in full)
inactive: activation [1] -19.8% | activity change, negative = inhibition [2] 2.01% [at 11.2 µM] | activity change, negative = inhibition [3] 14.7% [at 11.2 µM]

C[C@@]12C[C@]3(O)O[C@H](O1)[C@]1(COC(=O)c4ccccc4)[C@H]3C[C@@]12O[C@@H]1O[C@H](CO)[C@@H](O)[C@H](O)[C@H]1O
inactive: activation [1] 25% | Potency [2] | Potency [3]

NCCCC[C@H](NC(=O)[C@@H]1Cc2ccccc2CN1C(=O)CCC(=O)c1ccccc1)C(=O)NCC(c1ccccc1)c1ccccc1
inactive: activation [1] -6.33% | Potency [2] | Potency [3]

C[C@@H]1O[C@@H](O[C@H]2[C@H](O[C@H]3[C@H](O[C@H]4CC[C@@]5(C)C(CC[C@]6(C)C5CC=C5[C@@H]7CC(C)(C)C[C@@H](O)[C@]7(C)CC[C@]56C)[C@@]4(C)CO)O[C@H](C(=O)O)[C@@H](O)[C@@H]3O)OC[C@H](O)[C@@H]2O)[C@H](O)[C@H](O)[C@H]1O (stereo not given in full)
inactive: activation [1] 3.82% | Potency [2] | Potency [3]

CC1=C(C(=O)OCc2ccccc2)C(c2ccc(-c3ccccc3)cc2)NC(=O)N1CCCCCC(=O)O (stereo not given)
inactive: activation [1] 12.3% | Potency [2] | Potency [3]
